Inconclusive results are not listed. Calls of active or inactive are those of the source. The call rests on the fitted dose curve; in most records, active means well fitted curve in the direction sought with a large enough effect; inconclusive means small, poorly fitted or top-dose-only effect, or another doubt; inactive means no such curve, though single readings can be large; an effect the other way counts as inactive or inconclusive.
experiment: Primary qHTS for inhibitors of nuclear receptor binding SET domain protein 2 (NSD2) in an isogenic RCH-ACV NSD2 p.E1099K mutant (9B) (AID 1645876); conditions: RCH-ACV NSD2 E1099K (9B) viability, CellTiter-Glo, 72 h; series mostly up to 44.9 µM; activity change, negative = viability loss: at the top concentration
Further: nearly all actives have a fitted effect of over 70% in size.
On the % scale 0 is the no-effect control and ±100 the full control effect; potency means the concentration at half of the fitted maximal effect.

Structure (SMILES)	Potency	activity change, negative = viability loss
CC1=CC(=O)[C@@H](O)[C@@]2(C)C1C[C@H]1OC(=O)[C@H](O)[C@@]3(O)[C@@H](C)[C@@H](O)[C@H](O)C2[C@@]13C (stereo partly drawn)	1.27 µM (active)	–
Fc1cc(F)c2c(c1)C1C=CCC1C(c1cccnc1)N2 (stereo not drawn)	8.17 µM (active)	–
COC1CC(O[C@H]2CC[C@@]3(C)C(CCC4C3CC[C@]3(C)C(C5=CC(=O)OC5)CCC43O)C2)OC(C)C1OC1OC(COC2OC(CO)C(O)C(O)C2O)C(O)C(O)C1O (stereo partly drawn)	0.975 µM (active)	–
C[C@@H]1O[C@@H](OC2CCC3(C=O)C(CCC4C3CCC3(C)C(C5=CC(=O)OC5)C(O)CC43O)C2)[C@H](O)[C@H](O)[C@H]1O[C@@H]1O[C@H](CO)[C@@H](O)[C@H](O)[C@H]1O (stereo partly drawn)	2.42 µM (active)	–
CC12CCC3C(C1)c1c(cc(O)c(C(=O)c4ccccc4)c1OC3(C)C)O2 (stereo not drawn)	–	-15.9% (inactive)
C=C1C(=O)CC2OC2(C)CC2OC(=O)C(=C)C2C(O)C1OC(=O)/C(C)=C\C (stereo not drawn)	2.26 µM (active)	–
CCCCCCC1C(=O)O[C@H](C)[C@H](NC(=O)c2cccc(NC=O)c2O)C(=O)O[C@@H](C)[C@@H]1OC(=O)CC(C)C (stereo partly drawn)	0.0115 µM (active)	–
C=C(C)[C@@]12O[C@@H]1[C@@]1(C)C(=CC2=O)CC[C@@H](OC(C)=O)[C@@H]1C	4.59 µM (active)	–
c1ccc([C@@H]2C[C@H]2NC2CCNCC2)cc1	–	-28% (inactive)
CC(C)[C@H]1OC(=O)[C@H](Cc2ccccc2)N(C)C(=O)[C@@H](C(C)C)OC(=O)[C@H](Cc2ccccc2)N(C)C(=O)[C@@H](C(C)C)OC(=O)[C@H](Cc2ccccc2)N(C)C1=O	6.82 µM (active)	–
CC[C@H](O)[C@@H](C)[C@H]1O[C@@H]1C[C@H](C)/C=C/C=C(\C)[C@H]1OC(=O)C[C@H](O)CC[C@@](C)(O)[C@@H](OC(C)=O)/C=C/[C@@H]1C	0.0058 µM (active)	–
CN(C)[C@@H]1C(=O)C(C(N)=O)=C(O)[C@@]2(O)C(=O)C3=C(O)c4c(O)ccc(Cl)c4[C@@](C)(O)C3C[C@@H]12 (stereo partly drawn)	–	-11.7% (inactive)
CC(=O)O[C@H]1C[C@]2(O)[C@@H]3CC[C@@H]4C[C@@H](O)CC[C@]4(C)[C@H]3CC[C@]2(C)[C@H]1c1ccc(=O)oc1	0.0459 µM (active)	–
C=C(C)C(=O)O[C@H]1[C@@H]2[C@H](C)C(=O)O[C@@H]2C[C@@H](C)[C@@H]2C=CC(=O)[C@]21C	2.01 µM (active)	–
CCN1C[C@]2(COC)CC[C@H](O)[C@@]34C5C[C@@H]6[C@@H](OC)C[C@@](OC(C)=O)(C5[C@@H]6OC(C)=O)[C@H]([C@H](OC)C23)[C@@H]14 (stereo partly drawn)	–	-13.8% [at 17.3 µM] (inactive)
CC(C)[C@H](NC(=O)c1nn(Cc2ccc(F)cc2)c2ccccc12)C(N)=O	–	-14.6% (inactive)
CCCN(CCC)[C@@H]1CCc2ccc3[nH]c(C#N)cc3c2C1	–	-13.9% (inactive)
Cc1ccc2c(c1)[C@H]1CN(C)CC[C@H]1N2C(=O)CSc1nnnn1-c1ccc(Cl)cc1	–	-18.3% (inactive)
COC1CCCC(C)OC(=O)Cc2cc(O)cc(O)c2C(=O)C1 (stereo not drawn)	2.84 µM (active)	–
C[C@]12CC[C@H](O)C[C@@H]1CC[C@@H]1[C@@H]2CC[C@]2(C)C(=O)CC[C@@H]12	–	-14.9% (inactive)
C#C[C@]1(O)CC[C@H]2[C@@H]3CC[C@H]4Cc5nc6nc7ccccc7n6cc5C[C@]4(C)[C@H]3CC[C@@]21C	12.9 µM (active)	–
COc1cc(O)c2c(c1)CCC[C@@H](O)[C@H](O)C(=O)/C=C\C[C@H](C)OC2=O	8.01 µM (active)	–
COc1cc(C(=O)N2CC[C@@H](O)[C@@H](N)C2)cc2nc(-c3cc4ccccc4n3CC3CC3)n(C)c12	20.9 µM (active)	–
C[C@]12CC[C@H](O)C[C@@H]1CC[C@@H]1[C@@H]2CC[C@]2(C)[C@@H](C3=CC(=O)OC3)CC[C@]12O	2.84 µM (active)	–
COC(=O)C12C(=O)C(C)(O)C(=O)C1(C)C(C)=CC1C34CCC(OC3=O)C(C)(C)C4CCC12C (stereo not drawn)	–	-18.3% [at 17.3 µM] (inactive)
CC1=CC2OC3CC(O)[C@](C)([C@@]2(C)C(O)C1=O)[C@]31CO1 (stereo partly drawn)	5.15 µM (active)	–
CN1Cc2c(ccc3c2OCO3)[C@@H]2[C@H]1c1cc3c(cc1C[C@@H]2O)OCO3	2.84 µM (active)	–

experiment: Primary qHTS for inhibitors of nuclear receptor binding SET domain protein 2 (NSD2) in an RCH-ACV wild type WT cells (2C) (AID 1645877); conditions: RCH-ACV (leukaemia line) NSD2 WT (2C) viability, CellTiter-Glo, 72 h; series mostly up to 44.9 µM; activity change, negative = cell killing: at the top concentration

Structure (SMILES)	Potency	activity change, negative = cell killing
CC1=CC(=O)[C@@H](O)[C@@]2(C)C1C[C@H]1OC(=O)[C@H](O)[C@@]3(O)[C@@H](C)[C@@H](O)[C@H](O)C2[C@@]13C (stereo partly drawn)	1.01 µM (active)	–
Fc1cc(F)c2c(c1)C1C=CCC1C(c1cccnc1)N2 (stereo not drawn)	16.3 µM (active)	–
COC1CC(O[C@H]2CC[C@@]3(C)C(CCC4C3CC[C@]3(C)C(C5=CC(=O)OC5)CCC43O)C2)OC(C)C1OC1OC(COC2OC(CO)C(O)C(O)C2O)C(O)C(O)C1O (stereo partly drawn)	1.73 µM (active)	–
C[C@@H]1O[C@@H](OC2CCC3(C=O)C(CCC4C3CCC3(C)C(C5=CC(=O)OC5)C(O)CC43O)C2)[C@H](O)[C@H](O)[C@H]1O[C@@H]1O[C@H](CO)[C@@H](O)[C@H](O)[C@H]1O (stereo partly drawn)	4.83 µM (active)	–
CC12CCC3C(C1)c1c(cc(O)c(C(=O)c4ccccc4)c1OC3(C)C)O2 (stereo not drawn)	–	-12% (inactive)
C=C1C(=O)CC2OC2(C)CC2OC(=O)C(=C)C2C(O)C1OC(=O)/C(C)=C\C (stereo not drawn)	2.01 µM (active)	–
C=C(C)[C@@]12O[C@@H]1[C@@]1(C)C(=CC2=O)CC[C@@H](OC(C)=O)[C@@H]1C	3.25 µM (active)	–
CC(C)[C@H]1OC(=O)[C@H](Cc2ccccc2)N(C)C(=O)[C@@H](C(C)C)OC(=O)[C@H](Cc2ccccc2)N(C)C(=O)[C@@H](C(C)C)OC(=O)[C@H](Cc2ccccc2)N(C)C1=O	4.83 µM (active)	–
CC[C@H](O)[C@@H](C)[C@H]1O[C@@H]1C[C@H](C)/C=C/C=C(\C)[C@H]1OC(=O)C[C@H](O)CC[C@@](C)(O)[C@@H](OC(C)=O)/C=C/[C@@H]1C	–	-95.8% (inactive)
CN(C)[C@@H]1C(=O)C(C(N)=O)=C(O)[C@@]2(O)C(=O)C3=C(O)c4c(O)ccc(Cl)c4[C@@](C)(O)C3C[C@@H]12 (stereo partly drawn)	–	-14.9% (inactive)
CC(=O)O[C@H]1C[C@]2(O)[C@@H]3CC[C@@H]4C[C@@H](O)CC[C@]4(C)[C@H]3CC[C@]2(C)[C@H]1c1ccc(=O)oc1	0.0578 µM (active)	–
C=C(C)C(=O)O[C@H]1[C@@H]2[C@H](C)C(=O)O[C@@H]2C[C@@H](C)[C@@H]2C=CC(=O)[C@]21C	1.79 µM (active)	–
CCN1C[C@]2(COC)CC[C@H](O)[C@@]34C5C[C@@H]6[C@@H](OC)C[C@@](OC(C)=O)(C5[C@@H]6OC(C)=O)[C@H]([C@H](OC)C23)[C@@H]14 (stereo partly drawn)	–	-12.2% [at 17.3 µM] (inactive)
CC(C)[C@H](NC(=O)c1nn(Cc2ccc(F)cc2)c2ccccc12)C(N)=O	–	-23.9% (inactive)
CCCN(CCC)[C@@H]1CCc2ccc3[nH]c(C#N)cc3c2C1	–	-11.6% (inactive)
Cc1ccc2c(c1)[C@H]1CN(C)CC[C@H]1N2C(=O)CSc1nnnn1-c1ccc(Cl)cc1	–	-20.5% (inactive)
COC1CCCC(C)OC(=O)Cc2cc(O)cc(O)c2C(=O)C1 (stereo not drawn)	3.19 µM (active)	–
C[C@]12CC[C@H](O)C[C@@H]1CC[C@@H]1[C@@H]2CC[C@]2(C)C(=O)CC[C@@H]12	–	-21.5% (inactive)
C#C[C@]1(O)CC[C@H]2[C@@H]3CC[C@H]4Cc5nc6nc7ccccc7n6cc5C[C@]4(C)[C@H]3CC[C@@]21C	11.5 µM (active)	–
CN1C(=O)N(c2ccc(C#N)c(C(F)(F)F)c2)C(=O)[C@@]1(CO)c1ccccc1	–	-19.6% (inactive)
COc1cc(O)c2c(c1)CCC[C@@H](O)[C@H](O)C(=O)/C=C\C[C@H](C)OC2=O	4.5 µM (active)	–
COc1cc(C(=O)N2CC[C@@H](O)[C@@H](N)C2)cc2nc(-c3cc4ccccc4n3CC3CC3)n(C)c12	18.6 µM (active)	–
C[C@]12CC[C@H](O)C[C@@H]1CC[C@@H]1[C@@H]2CC[C@]2(C)[C@@H](C3=CC(=O)OC3)CC[C@]12O	4.5 µM (active)	–
COC(=O)C12C(=O)C(C)(O)C(=O)C1(C)C(C)=CC1C34CCC(OC3=O)C(C)(C)C4CCC12C (stereo not drawn)	–	-38.7% [at 17.3 µM] (inactive)
CC1=CC2OC3CC(O)[C@](C)([C@@]2(C)C(O)C1=O)[C@]31CO1 (stereo partly drawn)	4.09 µM (active)	–
CN1Cc2c(ccc3c2OCO3)[C@@H]2[C@H]1c1cc3c(cc1C[C@@H]2O)OCO3	2.26 µM (active)	–

Reference: PubChem BioAssay (NCATS)
